Measurements from PubChem BioAssay AID1159580 (chemical genetic matrix, 2015).
In all, about 5,500 compounds went through this assay and about 2,000 (36%) were called active. About 18% were inconclusive and are not listed. The list shows a part of the results. Values without a mark were called inactive. Cut-off read from the data, not from the text of the source: active = normalized growth mostly below about 0.91 (no sharp cut-off); inconclusive = no clear call, values can overlap the other calls; inactive = mostly above about 0.92.

Assay: chemical genetic growth profiling, strain panel (AID 1159580);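 note: tested at 20 µM; growth read once vehicle control cultures reached saturation at 30 °C; 1 = growth at the plate median or of vehicle wells; lower values mean less growth of the strain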
Details: growth OD

CC(C)c1c(O)ccc2c1CCC1C(C)(C)CCC[C@]21C (some centres not stated)
normalized growth (S. cerevisiae deletion strains, locus YJR066W, strain TOR1, stronger effect = lower value): 0.709 (active) | normalized growth (S. cerevisiae deletion strains, locus YKL009W, strain mrt4, stronger effect = lower value): 0.822 (active) | normalized growth (S. cerevisiae deletion strains, locus YKL068W, stronger effect = lower value): 1.03 | normalized growth (S. cerevisiae deletion strains, locus YKL085W, strain MDH1 (second series), stronger effect = lower value): 0.358 (active) | normalized growth (S. cerevisiae deletion strains, locus YKL085W, strain MDH1, stronger effect = lower value): 0.358 (active) | normalized growth (S. cerevisiae deletion strains, locus YKL160W, strain elf1, stronger effect = lower value): 0.729 (active) | normalized growth (S. cerevisiae deletion strains, locus YKL190W, strain CNB1, stronger effect = lower value): 0.0594 (active) | normalized growth (S. cerevisiae deletion strains, locus YKR001C, strain vps1, stronger effect = lower value): 0.0785 (active) | normalized growth (S. cerevisiae deletion strains, locus YKR026C, strain gcn3, stronger effect = lower value): 0.993 | normalized growth (S. cerevisiae deletion strains, locus YKR091W, strain srl3, stronger effect = lower value): 0.78 (active) | normalized growth (S. cerevisiae deletion strains, locus YLL001W, strain dnm1, stronger effect = lower value): 0.819 (active) | normalized growth (S. cerevisiae deletion strains, locus YLL026W, stronger effect = lower value): 0.263 (active) | normalized growth (S. cerevisiae deletion strains, locus YLL041C, strain sdh2, stronger effect = lower value): 0.55 (active) | normalized growth (S. cerevisiae deletion strains, locus YLR027C, strain aat2, stronger effect = lower value): 0.254 (active) | normalized growth (S. cerevisiae deletion strains, locus YLR039C, strain RIC1, stronger effect = lower value): 0.127 (active) | normalized growth (S. cerevisiae deletion strains, locus YLR058C, strain SHM2, stronger effect = lower value): 0.104 (active) | normalized growth (S. cerevisiae deletion strains, locus YLR102C, strain apc9, stronger effect = lower value): 0.214 (active) | normalized growth (S. cerevisiae deletion strains, locus YLR113W, strain HOG1, stronger effect = lower value): 0.3 (active) | normalized growth (S. cerevisiae deletion strains, locus YLR221C, strain rsa3, stronger effect = lower value): 0.337 (active) | normalized growth (S. cerevisiae deletion strains, locus YLR258W, strain gsy2, stronger effect = lower value): 0.343 (active) | normalized growth (S. cerevisiae deletion strains, locus YLR262C, strain YPT6 (second series), stronger effect = lower value): 0.146 (active) | normalized growth (S. cerevisiae deletion strains, locus YLR268W, strain sec22, stronger effect = lower value): 0.191 (active) | normalized growth (S. cerevisiae deletion strains, locus YLR320W, strain mms22, stronger effect = lower value): 0.22 (active) | normalized growth (S. cerevisiae deletion strains, locus YLR342W, strain FKS1 (second series), stronger effect = lower value): 0.139 (active) | normalized growth (S. cerevisiae deletion strains, locus YLR342W, strain FKS1, stronger effect = lower value): 0.43 (active) | normalized growth (S. cerevisiae deletion strains, locus YLR357W, strain rsc2, stronger effect = lower value): 1.14 | normalized growth (S. cerevisiae deletion strains, locus YLR370C, strain arc18, stronger effect = lower value): 1.06 | normalized growth (S. cerevisiae deletion strains, locus YLR371W, strain rom2, stronger effect = lower value): 0.186 (active) | normalized growth (S. cerevisiae deletion strains, locus YLR384C, strain iki3, stronger effect = lower value): 1.01 | normalized growth (S. cerevisiae deletion strains, locus YLR418C, strain cdc73, stronger effect = lower value): 0.125 (active) | normalized growth (S. cerevisiae deletion strains, locus YML016C, strain PPZ1, stronger effect = lower value): 0.438 (active) | normalized growth (S. cerevisiae deletion strains, locus YML032C, strain rad52, stronger effect = lower value): 0.315 (active) | normalized growth (S. cerevisiae deletion strains, locus YML120C, strain ndi1, stronger effect = lower value): 0.235 (active) | normalized growth (S. cerevisiae deletion strains, locus YML124C, strain tub3, stronger effect = lower value): 0.241 (active) | normalized growth (S. cerevisiae deletion strains, locus YMR058W, strain fet3, stronger effect = lower value): 0.968 | normalized growth (S. cerevisiae deletion strains, locus YMR078C, strain ctf18, stronger effect = lower value): 0.211 (active) | normalized growth (S. cerevisiae deletion strains, locus YMR125W, strain sto1, stronger effect = lower value): 0.928 | normalized growth (S. cerevisiae deletion strains, locus YMR129W, stronger effect = lower value): 0.692 (active) | normalized growth (S. cerevisiae deletion strains, locus YMR205C, strain PFK2, stronger effect = lower value): 0.305 (active) | normalized growth (S. cerevisiae deletion strains, locus YMR223W, strain ubp8, stronger effect = lower value): 0.21 (active) | normalized growth (S. cerevisiae deletion strains, locus YMR231W, strain pep5, stronger effect = lower value): 0.93 | normalized growth (S. cerevisiae deletion strains, locus YMR307W, strain GAS1, stronger effect = lower value): 0.179 (active) | normalized growth (S. cerevisiae deletion strains, locus YNL067W, strain RPL9B, stronger effect = lower value): 0.279 (active) | normalized growth (S. cerevisiae deletion strains, locus YNL071W, strain lat1, stronger effect = lower value): 0.13 (active) | normalized growth (S. cerevisiae deletion strains, locus YNL128W, strain TEP1, stronger effect = lower value): 0.205 (active) | normalized growth (S. cerevisiae deletion strains, locus YNL183C, strain NPR1, stronger effect = lower value): 0.627 (active) | normalized growth (S. cerevisiae deletion strains, locus YNL209W, strain ssb2, stronger effect = lower value): 0.689 (active) | normalized growth (S. cerevisiae deletion strains, locus YNL233W, strain BNI4, stronger effect = lower value): 0.0951 (active) | normalized growth (S. cerevisiae deletion strains, locus YNL248C, strain rpa49, stronger effect = lower value): 0.989 | normalized growth (S. cerevisiae deletion strains, locus YNL250W, strain rad50, stronger effect = lower value): 0.786 (active) | normalized growth (S. cerevisiae deletion strains, locus YNL271C, strain bni1, stronger effect = lower value): 0.74 (active) | normalized growth (S. cerevisiae deletion strains, locus YNL298W, strain CLA4, stronger effect = lower value): 0.636 (active) | normalized growth (S. cerevisiae deletion strains, locus YNL307C, strain MCK1, stronger effect = lower value): 0.0705 (active) | normalized growth (S. cerevisiae deletion strains, locus YNL322C, strain KRE1 (second series), stronger effect = lower value): 1.03 | normalized growth (S. cerevisiae deletion strains, locus YNL322C, strain KRE1, stronger effect = lower value): 0.0898 (active) | normalized growth (S. cerevisiae deletion strains, locus YNR049C, strain mso1, stronger effect = lower value): 0.994 | normalized growth (S. cerevisiae deletion strains, locus YNR052C, strain pop2, stronger effect = lower value): 0.313 (active) | normalized growth (S. cerevisiae deletion strains, locus YOL006C, strain TOP1, stronger effect = lower value): 0.227 (active) | normalized growth (S. cerevisiae deletion strains, locus YOL012C, strain htz1): 0.469 | normalized growth (S. cerevisiae deletion strains, locus YOL147C, strain pex11, stronger effect = lower value): 0.131 (active) | normalized growth (S. cerevisiae deletion strains, locus YOR001W, strain rrp6, stronger effect = lower value): 0.556 (active) | normalized growth (S. cerevisiae deletion strains, locus YOR061W, strain CKA2, stronger effect = lower value): 0.173 (active) | normalized growth (S. cerevisiae deletion strains, locus YOR069W, strain VPS5, stronger effect = lower value): 0.372 (active) | normalized growth (S. cerevisiae deletion strains, locus YOR070C, strain gyp1, stronger effect = lower value): 0.157 (active) | normalized growth (S. cerevisiae deletion strains, locus YOR080W, strain dia2, stronger effect = lower value): 0.685 (active) | normalized growth (S. cerevisiae deletion strains, locus YOR083W, strain WHI5, stronger effect = lower value): 0.424 (active) | normalized growth (S. cerevisiae deletion strains, locus YOR106W, strain vam3, stronger effect = lower value): 0.274 (active) | normalized growth (S. cerevisiae deletion strains, locus YOR136W, strain idh2, stronger effect = lower value): 0.287 (active) | normalized growth (S. cerevisiae deletion strains, locus YOR144C, strain elg1, stronger effect = lower value): 0.295 (active) | normalized growth (S. cerevisiae deletion strains, locus YOR184W, strain ser1, stronger effect = lower value): 0.134 (active) | normalized growth (S. cerevisiae deletion strains, locus YOR231W, strain MKK1, stronger effect = lower value): 0.366 (active) | normalized growth (S. cerevisiae deletion strains, locus YOR265W, strain rbl2, stronger effect = lower value): 0.31 (active) | normalized growth (S. cerevisiae deletion strains, locus YOR270C, strain vph1, stronger effect = lower value): 0.632 (active) | normalized growth (S. cerevisiae deletion strains, locus YOR290C, strain snf2, stronger effect = lower value): 0.712 (active) | normalized growth (S. cerevisiae deletion strains, locus YOR316C, strain cot1, stronger effect = lower value): 0.263 (active) | normalized growth (S. cerevisiae deletion strains, locus YPL051W, strain arl3, stronger effect = lower value): 0.322 (active) | normalized growth (S. cerevisiae deletion strains, locus YPL078C, strain atp4, stronger effect = lower value): 0.925 | normalized growth (S. cerevisiae deletion strains, locus YPL106C, strain sse1, stronger effect = lower value): 0.815 (active) | normalized growth (S. cerevisiae deletion strains, locus YPL240C, strain hsp82, stronger effect = lower value): 0.29 (active) | normalized growth (S. cerevisiae deletion strains, locus YPL241C, strain CIN2, stronger effect = lower value): 0.166 (active) | normalized growth (S. cerevisiae deletion strains, locus YPL256C, strain CLN2, stronger effect = lower value): 0.521 (active) | normalized growth (S. cerevisiae deletion strains, locus YPR119W, strain clb2, stronger effect = lower value): 0.187 (active) | normalized growth (S. cerevisiae deletion strains, locus YPR141C, strain kar3, stronger effect = lower value): 1.01 | normalized growth (S. cerevisiae deletion strains, locus YPR163C, strain tif3, stronger effect = lower value): 0.187 (active) | normalized growth (S. cerevisiae deletion strains, locus YPR167C, strain met16, stronger effect = lower value): 0.139 (active) | normalized growth (S. cerevisiae deletion strains, strain wtn01, stronger effect = lower value): 0.132 (active) | normalized growth (S. cerevisiae strains, strain wild type, stronger effect = lower value): 0.0726 (active)
